NPC1 prom act – activates the NPC1 promoter; 320,000 compounds, 2.4% hits; Huh7 NPC1 promoter luciferase reporter, 24 h; AID 485313; Potency, µM (highest dose often 9.22 µM), actives largely listed as activators; further: nearly all actives have a fitted effect of over 60% in size
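Huh7 reporter cells (NPC1 promoter driving luciferase) are dosed with compound for 24 h at 37 °C, 5% CO2; luciferase detection reagent is then added and luminescence measured after 10 min at ambient temperature.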
FLuc modulator – inhibits or activates purified firefly luciferase, miR-21 counter-screen | P08659 | 360,000 compounds, 6.9% hits | Potency, µM (series often up to 57.5 µM), usual class: inhibitors | purified FLuc, Km substrates, luminescence inhibition; further: nearly all actives have a fitted effect of over 55% in size
Target sequence (P08659 whole entry, looked up): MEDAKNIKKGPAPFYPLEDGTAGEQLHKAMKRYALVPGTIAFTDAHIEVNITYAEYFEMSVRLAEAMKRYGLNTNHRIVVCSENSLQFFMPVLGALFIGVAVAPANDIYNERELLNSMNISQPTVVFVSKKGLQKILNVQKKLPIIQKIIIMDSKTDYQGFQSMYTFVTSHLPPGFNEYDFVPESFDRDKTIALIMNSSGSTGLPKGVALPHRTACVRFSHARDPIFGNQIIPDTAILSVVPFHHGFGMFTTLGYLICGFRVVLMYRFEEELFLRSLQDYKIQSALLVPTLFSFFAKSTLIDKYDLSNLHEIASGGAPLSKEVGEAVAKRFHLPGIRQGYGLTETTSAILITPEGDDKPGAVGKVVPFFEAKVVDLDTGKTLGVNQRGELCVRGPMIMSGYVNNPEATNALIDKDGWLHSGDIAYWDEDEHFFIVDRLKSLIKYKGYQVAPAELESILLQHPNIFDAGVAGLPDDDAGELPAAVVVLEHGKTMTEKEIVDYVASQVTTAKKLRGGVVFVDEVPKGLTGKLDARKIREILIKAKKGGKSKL
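Purified P. pyralis luciferase (10nM final) with 10uM D-luciferin and 10uM ATP (Km levels) in 50mM Tris acetate pH 7.5, 10mM Mg acetate, 0.01% Tween-20, 0.05% BSA; qHTS 6-point titration, ~60 µM downward; luminescence read.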
KinaseGlo FLuc – counter-screen: inhibitors of Kinase-Glo firefly luciferase; Q27757; Kinase-Glo luciferase, ATP luminescence, 8 min; Potency, µM (top dose mostly 38.3 µM), usual class: inhibitors; 200,000 compounds, 0.28% hits; further: nearly all actives have a fitted effect of over 60% in size
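Inhibition of Kinase-Glo luciferase light generation was assessed at 10 uM ATP in pH 7.2 imidazole buffer, with luminescence measured after eight minutes at ambient temperature.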
SMN2 splice enh – SMN2 splice variant enhancement; Potency, µM (titrated, usually from 46.1 µM), most hits filed as activators; 210,000 compounds, 2.8% hits; HEK293 SMN2-luciferase splicing reporter, luminescence, 30-36 h; AID 1458; further: nearly all actives have a fitted effect of over 55% in size
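qHTS luciferase splicing reporter: luminescence rises when SMN2 exon 7 is included in transfected HEK293 cells. Compound exposure lasted 30-36 h at 37C, with 4.5 mM final sodium butyrate as control, followed by a ONE-Glo read.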
ELG1 genotoxic – genotoxicity induction in ELG1-luciferase HEK293T cells; HEK293T ELG1-luciferase reporter, luminescence, 16 h; Potency, µM (doses to about 46 µM), most hits filed as activators; 330,000 compounds, 1.3% hits; AID 504466; further: nearly all actives have a fitted effect of over 60% in size
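Genotoxicity was scored as increased ELG1-luciferase reporter signal, measured by ONE-Glo luminescence (30 min, room temperature). Compound or vehicle exposure of the HEK293T reporter cells lasted 16 hr at 37°C.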
Rab9 prom act – activates the Rab9 promoter. 320,000 compounds, 2.8% hits. AID 485297. Potency, µM (top dose mostly 9.22 µM), most hits filed as activators. Huh7 Rab9 promoter-luciferase reporter, luminescence, 24 h; further: nearly all actives have a fitted effect of over 60% in size
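Cells were plated at 1500 per well in reduced-serum medium with 10% FBS and left 2 h. Compound in DMSO was then added for 24 h at 37 °C. Reporter signal was read by luminescence after 10 min with luciferase detection reagent.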
Numbers stand for hits; i = inactive; ? = inconclusive; nt = no result given. Compounds with a hit are over-represented: about 7.3% of the library has one in this group of screens. The call rests on the fitted dose curve; in most records, active means well fitted curve in the direction sought with a large enough effect; inconclusive means small, poorly fitted or top-dose-only effect, or another doubt; inactive means no such curve, though single readings can be large; an effect the other way counts as inactive or inconclusive.

SMILES | NPC1 prom act | FLuc modulator | KinaseGlo FLuc | SMN2 splice enh | ELG1 genotoxic | Rab9 prom act
COc1ccc(/C=C/C(=O)c2c(C)nc3ccccn23)cc1 | ? | 7.6µM | i | i | i | 3.5µM
O=C(Cc1ccccc1)c1ccc(Cl)cc1 | i | ? | nt | nt | i | i
Cc1ccc(NC2=Nc3ccccc3CS2)cc1 | 0.316µM | 0.477µM | nt | nt | ? | 0.316µM
Cn1c(CCC(=O)Nc2ccc(F)cc2)nc2cc(S(=O)(=O)N3CCOCC3)ccc21 | i | i | nt | nt | i | i
CCOc1ccc2nc(SCC(=O)Nc3ncccn3)[nH]c2c1 | i | ? | i | i | i | i
COCCN1CCn2c(nc3cc(NC(=O)c4cccs4)ccc32)C1 | i | ? | i | i | ? | ?
N#CCCN(C(=S)NC(=O)c1ccco1)c1ccccc1F | i | i | i | i | i | i
Brc1ccc(-c2noc(COc3ccc4c(c3)CCC4)n2)o1 | i | ? | i | i | ? | i
Cc1cccc(NC(=O)Nc2ccc(Cl)c(Cl)c2)n1 | ? | 2.39µM | nt | nt | ? | ?
Cc1ccc(-c2nc(N/N=C/c3ccccc3[N+](=O)[O-])c3ccccc3n2)cc1 | 1.6µM | 0.76µM | i | ? | i | 3.5µM
O=C(NCCSc1c[nH]c2ccccc12)c1ccc(Cl)cc1 | nt | i | nt | i | nt | nt
COc1ccccc1-c1oc2ccccc2c1C#CC(C)(C)O | i | i | nt | nt | i | i
Cc1ccc(-n2nc3ccc(NC(=O)/C=C/c4ccco4)cc3n2)cc1 | ? | ? | i | 14µM | ? | ?
Cc1ccc(CCCOC(=O)C[N+]2(C)CCOCC2)cc1 | i | i | i | i | i | i
NC(=O)C1CCCN(C(=O)c2ccc(S(=O)(=O)N3CCCCCC3)cc2)C1 (stereo unspecified) | i | i | nt | nt | i | i
CCOc1ccc2oc(C(=O)NC(C)(C)CC)c(C)c2c1 | ? | 17µM | i | ? | ? | 2.5µM
CCOC(=O)C1CCCN(C(=O)c2cc3cc4ccc(OC)cc4nc3o2)C1 (stereo unspecified) | i | ? | nt | nt | i | i
COc1cc(OC)c2c(-c3cccc(-c4ccc(N(C)C)cc4)c3)cc(=O)oc2c1 | nt | nt | i | nt | 2.59µM | nt
O=C(Nc1nc2cc3c(cc2s1)OCCO3)c1cccs1 | ? | 0.21µM | nt | nt | 0.41µM | 0.11µM
Cc1ccc(C(=O)CSc2cc(C)[nH]c(=O)n2)cc1 | 3.2µM | 13µM | nt | nt | ? | 4µM
O=C(N/N=C/C=C/c1ccccc1)c1ccccc1Br | i | ? | i | i | i | i
NC(=O)COc1ccc(Nc2nnc(-c3ccc(O)cc3)c3ccccc23)cc1 | i | ? | nt | nt | i | i
COc1ccc2nc(/C=N/NC(=O)CCCCCNC(=O)OC(C)(C)C)ccc2c1 | 3.16µM | 10.7µM | nt | nt | i | 3.98µM
CCOC(=O)c1cn2nc(N3CCCCC3)ccc2n1 | 0.32µM | 0.95µM | nt | nt | 0.58µM | 0.13µM
CN(C)c1ccc(C(=O)OCc2ccccc2)cc1 | i | 12µM | i | i | 23µM | i
SMILES | NPC1 prom act | FLuc modulator | KinaseGlo FLuc | SMN2 splice enh | ELG1 genotoxic | Rab9 prom act
S=C(NCCc1ccccc1)N/N=C/c1ccc(Cl)cc1 | i | i | nt | nt | i | i
Cn1c2ccccc2c(=O)c2ccc(-c3ccc4c(c3)OCO4)cc21 | 1.3µM | 3µM | nt | nt | ? | 1.1µM
Cc1cc(NC(=O)c2ccc(S(=O)(=O)N3CCOCC3)cc2)no1 | i | i | i | i | i | i
COc1cccc(C(=O)Nc2cnn(C(C)C)c2)c1 | ? | ? | i | nt | ? | 2.51µM
COCCC(=O)N1CCc2ccc(NC(=O)c3ccc(C(F)(F)F)cc3)cc2C1 | i | 13.5µM | nt | nt | i | i
O=C(c1cc(-c2ccccc2)nc2ccccc12)N1CCCC1 | i | ? | nt | nt | i | i
COc1ccc(NC(=O)C2CCC(CNS(=O)(=O)c3ccc(Br)s3)CC2)c(OC)c1 (stereo unspecified) | nt | i | nt | i | nt | nt
CC1CCN(C(=O)c2c(NC(=O)c3ccccc3Cl)sc3c2CCC(C(C)(C)C)C3)CC1 (stereo unspecified) | nt | i | nt | i | nt | nt
O=C(NC1CC1)C(Cl)c1ccccc1 (stereo unspecified) | i | i | nt | nt | i | i
CC(=O)NCc1ccc(-c2csc(-c3cccs3)n2)cc1 | 2µM | 5.36µM | nt | nt | ? | 2.24µM
O=[N+]([O-])c1cccc(/C=N/Nc2nccnc2Cl)c1 | 2.82µM | 12µM | 10µM | ? | ? | 2µM
O=CN1CCN(C(=O)Cc2ccc([N+](=O)[O-])cc2)CC1 | i | i | i | i | i | i
COc1ccc2c(c1)O[C@H](c1ccc3c(c1)OCO3)[C@@H](OC(=O)NCc1ccc3c(c1)OCO3)C2=O | nt | nt | i | i | nt | nt
CCOC(=O)C1=C(C)N(CC(C)C)C(=O)/C1=C\c1ccc(OCC(=O)Nc2ccccc2)cc1 | i | i | i | i | i | i
CCOC(=O)c1sc(-c2ccccn2)nc1C | i | 27µM | i | i | i | i
c1ccc(Cc2nc3ccccc3[nH]2)cc1 | i | i | nt | nt | i | i
CC1CCC2(CC1)NC(=O)N(CC(=O)c1ccc[nH]1)C2=O (stereo unspecified) | i | i | i | ? | i | i
COc1ccc(C(=O)COC(=O)Cc2n[nH]c(=O)c3ccccc23)c(OC)c1 | i | i | nt | nt | i | i
C=CCNC(=O)c1onc(CSc2cc(C)cc(C)c2)c1C(=O)O | i | i | i | ? | i | i
CCOC(=O)C(=CNc1nc(-c2ccc3ccccc3c2)cs1)C(=O)OCC | i | i | nt | nt | i | i
CSc1ccc(-c2sc(Nc3ccccc3)n[n+]2-c2ccccc2)cc1 | i | i | nt | nt | i | i
N/C(CC(=O)Nc1ccc(F)c(Cl)c1)=N\OC(=O)c1cccs1 | i | i | nt | nt | i | i
Nc1ccc(-c2ccc3ccccc3n2)cc1 | 1.46µM | nt | i | 3.16µM | nt | 1.3µM
Cc1cc(C)n2ncc(/C(N)=N/OC(=O)c3ccccc3F)c2n1 | ? | 12µM | nt | nt | ? | ?
CC(C)(C)C(=O)Nc1nnc(SCc2cccc(F)c2)s1 | ? | 19µM | i | ? | i | 2µM
SMILES | NPC1 prom act | FLuc modulator | KinaseGlo FLuc | SMN2 splice enh | ELG1 genotoxic | Rab9 prom act
COc1ccc(/C=C2\SC(=S)N(CCCC(=O)N3CCCCC3CCO)C2=O)cc1 (stereo unspecified) | i | 17µM | nt | nt | i | i
CCOc1ccc(N2C(=O)CC(SCCN)C2=O)cc1 (stereo unspecified) | 1.4µM | 17µM | i | 11µM | ? | 2.2µM
NC(=O)CNc1ncc(C(F)(F)F)cc1Cl | i | i | i | i | i | i
Cc1ccc(/C=C/c2nc3ccccc3n2S(=O)(=O)c2cccc(Cl)c2)cc1 | nt | 0.67µM | nt | nt | nt | nt
COc1ccc(-c2nnc(-c3ccc(OCC(C)C)cc3)o2)cc1 | i | ? | i | i | i | i
Cc1sc2nc3ccc(N4CCCC4)nn3c(=O)c2c1C | ? | 12µM | nt | nt | i | i
